Results: the supplement of paper PMC8269313
Structures can show the parent of a compound that is named as a salt.

Test system: 4T1
Assay: % inhibition of 4T1 cell number vs DMSO control; higher = stronger growth inhibition
Conditions: 1 µM, 3 days
Outline: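 In 96-well imaging plates whose edge wells went unused, 3000 4T1-H2B-GFP mouse breast cancer cells per well were seeded in 2% FBS medium onto plastic, denuded lung matrix, mCAF1 fibroblast-derived matrix, Matrigel (15 μg/mL) or 0.2% gelatin. Sixteen hours on, kinase inhibitors went in at 1 μM final for 3 days before formalin fixation, DAPI staining and imaging on an INCell Analyzer 2200. Counting of GFP-positive nuclei gave cell numbers, from which percent inhibition relative to control was derived.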

[1] = substrate: lung fibroblast-derived matrix
[2] = substrate: mCAF1 fibroblast-derived matrix

Row | SMILES | % inhibition of 4T1 cell number (substrate: Matrigel) | % inhibition of 4T1 cell number (substrate: gelatin) | % inhibition of 4T1 cell number [1] | % inhibition of 4T1 cell number [2] | % inhibition of 4T1 cell number (substrate: plastic)
1 | O=c1[nH][nH]c2nnc(-c3c(-c4ccccc4)nn4ccccc34)cc12 [ERK Inhibitor II, Negative control] | -40.3% | -11.4% | -10% | 3.24% | -83.1%
2 | Fc1ccc(-c2nc3n(c2-c2ccncc2)CCS3)cc1 | 28.9% | 18.4% | -11.4% | 18.8% | 9.54%
3 | NC(N)=NCCNS(=O)(=O)c1cccc2cnccc12 [HA 1004, Dihydrochloride] | -14.8% | -0.694% | -2.73% | -8.89% | -48.5%
4 | CC(C)(C)c1ccc(S(=O)(=O)Nc2ccc(-n3ccnc3)cc2)cc1 [Stem-Cell Factor/c-Kit Inhibitor, ISCK03] | 40.2% | 60.6% | 90.5% | 7.06% | 39.4%
5 | O=C1NC(=O)C(c2c[nH]c3ccccc23)=C1c1c[nH]c2ccccc12 [Bisindolylmaleimide IV] | 24.5% | -65.7% | 47.8% | 17.1% | -20.6%
6 | CNc1cc2c(Nc3cccc(Br)c3)ncnc2cn1 | -6.51% | -93.8% | 25.4% | 6.09% | -25.5%
7 | Cn1sc(=O)n(Cc2ccccc2)c1=O [GSK-3b Inhibitor I] | -33.1% | 10.3% | 9.49% | 21.6% | -62.7%
8 | N#CC(C#N)=C(N)/C(C#N)=C/c1ccc(O)cc1 | -1.44% | 52.7% | -11.6% | 11.4% | 21.1%
9 | O=C1Cc2c([nH]c3ccc([N+](=O)[O-])cc23)-c2ccccc2N1 [Alsterpaullone] | 61.5% | 45.2% | -3.92% | -0.808% | 56.1%
10 | CC(C)[C@H](CO)Nc1nc(Nc2cccc(Cl)c2)c2ncn(C(C)C)c2n1 [Purvalanol A] | -8.87% | 15.8% | 83.6% | 40.3% | -20.5%
11 | Cc1cc2ncc(-c3ccccc3)nc2cc1C | 1.93% | 65.9% | -4.16% | 30.3% | 45.2%
12 | Cc1ccc(S(=O)(=O)/C=C/C#N)cc1 | 18.5% | 38.2% | -8.23% | -0.662% | 5.77%
13 | CO[C@H]1C[C@@H]2CC[C@@H](C)[C@@](O)(O2)C(=O)C(=O)N2CCCC[C@H]2C(=O)O[C@H]([C@H](C)C[C@@H]2CC[C@@H](O)[C@H](OC)C2)CC(=O)[C@H](C)/C=C(\C)[C@@H](O)[C@@H](OC)C(=O)[C@H](C)C[C@H](C)/C=C/C=C/C=C/1C [Rapamycin] | -18.4% | -32% | -0.258% | 23.7% | -50.8%
14 | C[C@@H](N)C1CCC(C(=O)Nc2ccncc2)CC1 (stereo not given in full) | -13.2% | -4.77% | -5.27% | 9.93% | -47.5%
15 | COc1ccc(CNc2nc(N(CCO)CCO)nc3c2ncn3C(C)C)cc1 [Cdk2 Inhibitor III] | -37% | 15.9% | 6.49% | 22% | -27.8%
16 | O=C1Nc2ccc(Br)cc2/C1=C/c1cc2c([nH]1)CCCC2 [VEGF Receptor 2 Kinase Inhibitor II] | 16.3% | -22.2% | -11.9% | -141% | 8.31%
17 | COc1cc2ncnc(Nc3ccc(Oc4ccccc4)cc3)c2cc1OC [Src Kinase Inhibitor I] | -19.5% | -6.86% | -13.5% | 32.6% | -35.4%
18 | Cn1c(O)c(-c2[nH]c3ccccc3c2N=O)c2ccc(Br)cc21 [GSK-3 Inhibitor IX, Control, MeBIO] | 3.95% | 2.35% | 16% | -1.76% | -22.7%
19 | CN[C@@H]1C[C@H]2O[C@@](C)([C@@H]1OC)n1c3ccccc3c3c4c(c5c6ccccc6n2c5c31)C(=O)N[C@H]4O | 99.4% | 99.2% | 14.1% | 88.8% | 95.5%
20 | COc1ccc(OC)c2c(=S)c3ccccc3[nH]c12 | -8.48% | -7.36% | -13.6% | 4.29% | -67%
21 | O=C(Nc1ccncc1)Nc1c(Cl)cc(Cl)cc1Cl [Rho Kinase Inhibitor II] | -9.94% | -2.18% | -4.7% | -19.5% | -18.6%
22 | O=C(c1ccc(Nc2nccc(-c3cc4ccccc4s3)n2)cc1)N1CCC(N2CCCC2)CC1 [IKK Inhibitor VII] | 81.6% | 55.4% | -10% | 52.9% | -20.6%
23 | O=C1NC(=O)C(c2cn(CCCO)c3ncccc23)=C1c1cnccn1 [GSK-3b Inhibitor XI] | 26.7% | 30.4% | 0.393% | 15.6% | 44.6%
24 | O=C(O)C=Cc1cc(Br)c(Br)c(Br)c1Br [Casein Kinase II Inhibitor III, TBCA] | 33.8% | 27.7% | 2.78% | 2.33% | 40.6%
25 | Oc1ccc(-c2nc(-c3ccc(F)cc3)c(-c3ccncc3)[nH]2)cc1 | 19.2% | 56% | -2.55% | 38.9% | 30.1%
26 | Cn1nc2c3c(cccc31)C(=O)c1ccccc1-2 [JNK Inhibitor, Negative Control] | -37.2% | -36.9% | 0.304% | 24.3% | -59.1%
27 | O=C1Cc2c([nH]c3ccc(Br)cc23)-c2ccccc2N1 [Kenpaullone] | -24.2% | -0.528% | 23.3% | 25.6% | -48.1%
28 | O=c1c(O)c(-c2ccc(O)c(O)c2)oc2cc(O)c(O)c(O)c12 [Quercetagetin] | 28.5% | 52.6% | -6.29% | 36.1% | 48.4%

Row | SMILES | % inhibition of 4T1 cell number (substrate: Matrigel) | % inhibition of 4T1 cell number (substrate: gelatin) | % inhibition of 4T1 cell number [1] | % inhibition of 4T1 cell number [2] | % inhibition of 4T1 cell number (substrate: plastic)
29 | NCCCn1cc(C2=C(c3c[nH]c4ccccc34)C(=O)NC2=O)c2ccccc21 [Bisindolylmaleimide III, Hydrochloride] | 50.6% | 46.1% | 12.7% | -60.9% | 37.2%
30 | O=[N+]([O-])c1ccc(-c2nc(-c3ccc(F)cc3)c(-c3ccncc3)[nH]2)cc1 | -4.18% | 12% | -11.4% | 26.1% | -60.5%
31 | Nc1n[nH]c(N)c1N=Nc1ccc(O)cc1 [Cdk9 Inhibitor II] | 11% | 10.5% | -8.89% | -4.98% | 12%
32 | CNCCNS(=O)(=O)c1cccc2cnccc12 [H-8, Dihydrochloride] | -17.7% | 25.7% | -6.96% | 30.5% | -63%
33 | CC[C@H](CO)Nc1nc(NCc2ccccc2)c2ncn(C(C)C)c2n1 [Roscovitine] | -1.22% | 53.1% | -2.74% | 3.56% | -18.8%
34 | COc1cc2ncnc(Nc3ccc(Cl)cc3Cl)c2cc1OC [Ste11 MAPKKK Activation Inhibitor] | 42% | 66.8% | 0.704% | -27.6% | 36.1%
35 | O=S(=O)(c1cccc2c(I)cccc12)N1CCCNCC1 [ML-7, Hydrochloride] | 23% | 24.2% | -1.62% | 33.6% | -7.72%
36 | COc1cccc(-c2cc(=O)c3ccccc3o2)c1N | -3.15% | -1.31% | -10.2% | 25.7% | -41.4%
37 | CN(C)S(=O)(=O)c1ccc2c(c1)/C(=C/c1cc3c([nH]1)CCCC3)C(=O)N2 | -10.2% | 2.33% | -16.4% | -22.1% | -51.8%
38 | NCCNc1ncc(C(N)=O)c(Nc2cccc(C(F)(F)F)c2)n1 [Syk Inhibitor II] | -0.528% | -84.2% | -1.24% | -23.5% | -12.4%
39 | O=c1c2ccccc2[nH]c(=S)n1CCN1CCC(=C(c2ccc(F)cc2)c2ccc(F)cc2)CC1 [Diacylglycerol Kinase Inhibitor II] | 8.29% | -29.1% | -1.99% | -11% | -33.4%
40 | Cn1c2ccccc2c2c3c(c4c5ccccc5n(CCC#N)c4c21)CNC3=O | 50.9% | 67.2% | -8.31% | 34.5% | 72.7%
41 | Brc1c(Br)c(Br)c2n[nH]nc2c1Br [Casein Kinase II Inhibitor I] | 49.8% | 40.2% | 1.56% | -30.6% | 39.4%
42 | Cc1ncc2ccccc2c1C#N [4-Cyano-3-methylisoquinoline] | 48.6% | 52.6% | -13.2% | -46.1% | 56.8%
43 | O=C(Nc1cc(Cl)cc2c1[nH]c1cnccc12)c1cccnc1 [IKK Inhibitor X] | 42.5% | 25.8% | -6.01% | -10% | 57.7%
44 | COc1cc2ncc(-c3ccccc3)nc2cc1OC | 20.6% | 47% | -16.1% | 27.8% | 39.5%
45 | O=S(=O)(c1cccc2cnccc12)N1CCCNCC1 [HA 1077, Dihydrochloride] | 25.3% | 21.7% | -23.5% | 4.22% | 21.9%
46 | O=c1cc(N2CCNCC2)oc2c(-c3ccccc3)cccc12 | -14.2% | -6.29% | -1.5% | 6.84% | -42.8%
47 | CCC(=O)Nc1ccc2ncnc(Nc3cccc(Br)c3)c2c1 | -8.72% | -108% | -2.26% | -19.4% | -59.2%
48 | CC(=O)O/N=C1/C(c2c(O)[nH]c3cc(Br)ccc23)=Nc2ccccc21 [GSK-3 Inhibitor X] | -22.6% | 52.7% | -8.8% | 59.3% | 58.1%
49 | CCN(CC)C(=O)c1ccc(Nc2nc(OCC3CCCCC3)c3[nH]cnc3n2)cc1 [Cdk2 Inhibitor IV, NU6140] | -9.76% | -12.1% | -6.34% | 80.5% | 44.3%
50 | CCCOc1ccc(/C=C2/SC(=O)NC2=O)cc1 [PIM1/2 Kinase Inhibitor VI] | 16.2% | 22.9% | 2.3% | -16.9% | -1.33%
51 | O=C1Nc2ccc(Cl)cc2/C1=C/c1cc(Cl)c(O)c(Cl)c1 [PKR Inhibitor, Negative Control] | -11.8% | -80.4% | 86.7% | 8.78% | -63.2%
52 | COc1cc2ncnc(Nc3cccc(Cl)c3)c2cc1OC | 19.4% | -16.6% | -4.35% | 6.77% | 36%
53 | N#Cc1c(C2CCNCC2)cc(-c2c(O)cccc2OCC2CC2)nc1N [IKK-2 Inhibitor VIII] | -23.5% | -17.9% | -4.53% | 9.43% | -39.2%
54 | Nc1[nH]nc2nnc(-c3c(-c4ccccc4)nn4ccccc34)cc12 | -37.8% | -5.47% | -14.3% | 1.41% | -58.3%
55 | Cn1cnc2cc3c(Nc4cccc(Br)c4)ncnc3cc21 | 5.46% | -49.9% | -0.216% | -36.5% | -21.9%
